Most compounds without a hit are left out; they make up all but 2.4% or so of the library.
Caspase-1 inhib: allosteric or competitive inhibitors of human caspase-1 | P29466 | Caspase-1 enzyme, Ac-WEHD-AFC fluorogenic rate | Potency, µM (series often up to 57.5 µM), for the others: at the top dose activity change, negative = inhibition, usual class: inhibitors | hit rate 0.03% among 75,000 | AID 900;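 also: potency is read from the fitted curve at half-maximal effect; plate controls were vehicle for no effect and no substrate for full effect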
Target sequence (P29466 120-297 limits assumed): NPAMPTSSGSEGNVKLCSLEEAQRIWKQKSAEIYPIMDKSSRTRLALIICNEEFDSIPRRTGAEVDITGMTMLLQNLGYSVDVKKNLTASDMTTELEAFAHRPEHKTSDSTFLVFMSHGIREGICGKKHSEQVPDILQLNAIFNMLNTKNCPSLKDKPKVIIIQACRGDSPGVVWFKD
Target sequence (P29466 317-404 limits assumed): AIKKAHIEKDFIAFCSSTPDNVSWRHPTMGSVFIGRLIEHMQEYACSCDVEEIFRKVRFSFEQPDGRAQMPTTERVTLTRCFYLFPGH
15-hLO-2 inh: inhibitors of human 15-lipoxygenase 2 (ALOX15B) | O15296 | purified 15hLO-2, xylenol orange hydroperoxide absorbance | Potency, µM (highest dose often 57.1 µM), for inactives: at the highest dose activity change, negative = inhibition, actives largely listed as inhibitors | hit rate 0.56% among 110,000 | AID 881; also: potency is read from the fitted curve at half-maximal effect; % is scaled to controls: 0 for no effect and ±100 for the full control effect; nearly all actives have a fitted effect of over 60% in size
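Purified human 15hLO-2 (50 nM) preincubated 15 min with compound, then 45 uM arachidonic acid for 90 min at RT in 25 mM Hepes pH 7.5, 0.01% Triton X-100. Hydroperoxide detected by Fe-xylenol orange; 573/405 nm absorbance ratio.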
Hsp90 Hop PPI: changes Hsp90-Hop TPR2A binding signal, up or down; AlphaScreen TPR2A-His6 binding biotin-Hsp90 C-terminal peptide; Potency, µM (titrated, usually from 57 µM), for inactives: at the highest dose activity change, negative = inhibition; hit rate 0.44% among 71,000; AID 595; active = well fitted curve in either direction with a large enough effect; inconclusive = small, poorly fitted or top-dose-only effect, or another doubt; also: potency is read from the fitted curve at half-maximal effect; % is scaled to controls: 0 for no effect and ±100 for the full control effect
Caspase-7 inhib: allosteric or competitive inhibitors of human caspase-7; Potency, µM (doses to about 57.5 µM), for inactives: top-dose activity change, negative = inhibition, usual class: inhibitors; recombinant caspase-7, Ac-DEVD-AFC fluorescence rate; hit rate 0.02% among 75,000; P55210; AID 889; active = well fitted inhibition curve with a large enough effect in the main read-out, with a control signal flat, not every such curve was filed as active; inconclusive = small, poorly fitted or top-dose-only effect, or a change in a side signal; also: potency is read from the fitted curve at half-maximal effect; % of control where 0% means no effect
Target sequence (P55210 24-198 limits assumed): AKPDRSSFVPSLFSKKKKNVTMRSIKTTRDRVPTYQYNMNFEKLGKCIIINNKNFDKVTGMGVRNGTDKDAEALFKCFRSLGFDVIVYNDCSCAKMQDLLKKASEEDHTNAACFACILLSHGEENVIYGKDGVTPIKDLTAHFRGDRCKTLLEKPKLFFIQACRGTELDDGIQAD
Target sequence (P55210 207-303 limits assumed): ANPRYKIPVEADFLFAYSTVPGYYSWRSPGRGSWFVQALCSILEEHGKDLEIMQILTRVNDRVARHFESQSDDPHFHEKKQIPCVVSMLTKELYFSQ
ALOX15 inhib: blocks human 15-lipoxygenase activity; P16050; purified 15hLO-1, xylenol orange hydroperoxide absorbance; Potency, µM (top dose mostly 57.1 µM), for inactives: at the top dose activity change, negative = inhibition, actives largely listed as inhibitors; hit rate 1.4% among 74,000; AID 887; also: potency is read from the fitted curve at half-maximal effect; % is scaled to controls: 0 for no effect and ±100 for the full control effect; nearly all actives have a fitted effect of over 55% in size
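40 nM 15hLO-1 + cpd, 15 min RT; start w/ 50 uM AA (final), 6 min RT; stop/detect w/ 200 uM XO + 300 uM Fe(II) in 50 mM H2SO4, 30 min; A573/A405. Buffer 25 mM Hepes pH 7.5, 0.01% Triton X-100. No-enzyme wells as negative control.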
Tau filament bind: binds recombinant human tau filaments | hit rate 2% among 71,000 | recombinant tau filaments, thioflavin S fluorescence, 15 h; filaments grown with octadecylsulfate alongside compound | P10636 | Potency, µM (highest dose often 57.1 µM), inactives show top-dose activity change, negative = inhibition;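 also: potency is read from the fitted curve at half-maximal effect; % is scaled to controls: 0 for no effect and ±100 for the full control effect; actives lower thioflavin S fluorescence by blocking filaments or displacing dye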
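ThS-based fibril read: tau 1 uM final, inducer ODS 30 uM final, 37 C for 15 h, ex 450/em 510 nm.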
Hsp90 TPR2A CRC: confirmation and counter-screen of Hsp90 TPR2A co-chaperone interaction disrupters; shares compounds with Hsp90 Hop PPI; AlphaScreen TPR2A-His6 / biotin-Hsp90 peptide binding; activity, negative = inhibition, % at 40 µM or 46 µM, hits read low; hit rate 100% among 45; AID 632;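 active = compound lowering the Hsp90 and TPR2A binding signal, whether or not the linker counterscreen also flagged it as an artifact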
* = called active by the depositor; [ ] = dose if it differs, or a comment. Unless noted, calls follow the shape of the dose curve; as a rule, active = well fitted curve in the direction sought with a large enough effect; inconclusive = small, poorly fitted or top-dose-only effect, or another doubt; inactive = no such curve, though single readings can be large; an effect the other way counts as inactive or inconclusive.

`COC(=O)c1[nH]c2ccc(C)cc2c1NC(=O)CN1CCc2cc(OC)c(OC)cc2C1` gave Caspase-1 inhib -5.1%, 15-hLO-2 inh 12.5%, Hsp90 Hop PPI -4.6%, Caspase-7 inhib 1.4%, ALOX15 inhib -1.9% and Tau filament bind 39.5%.
For O=C(c1cnn2c(C(F)(F)F)cc(-c3ccc4c(c3)OCO4)nc12)N1CCCCC1 the results were Caspase-1 inhib -4.1%, 15-hLO-2 inh -10.0%, Hsp90 Hop PPI 1.4%, Caspase-7 inhib -0.1%, ALOX15 inhib -2.3% and Tau filament bind -2.2%.
O=C(c1ccc2ccccc2c1)N1CCN(c2ccc([N+](=O)[O-])c(N3CCOCC3)c2)CC1 was read as 15-hLO-2 inh -17.2%.
Screening CCOC(=O)CCCCC(=O)c1[nH]c(=O)[nH]c1CSc1nc(C)cc(=O)[nH]1 returned Caspase-1 inhib -6.9%, 15-hLO-2 inh -4.7%, Hsp90 Hop PPI 1µM*, Caspase-7 inhib -13.8%, ALOX15 inhib 9.5%, Tau filament bind 12.5% and Hsp90 TPR2A CRC -99.6*[alpha-screen platform artifact].
Screening Cc1cc(C)n(-c2nnc(C)c(=O)[nH]2)n1 returned Caspase-1 inhib 0.4%, 15-hLO-2 inh -8.5%, Hsp90 Hop PPI 1.58µM*, Caspase-7 inhib 2.8%, ALOX15 inhib 11.6%[11.4 µM], Tau filament bind -5.9%[11.4 µM] and Hsp90 TPR2A CRC -99.9*[alpha-screen platform artifact].
`CCOc1ccc(C(=O)CCNC(Cc2cnc[nH]2)C(=O)O)cc1` (stereo not drawn) gave Caspase-1 inhib -2.9%, 15-hLO-2 inh 68.6%, Hsp90 Hop PPI inconclusive, Caspase-7 inhib 2.0%, ALOX15 inhib 23.6%[11.4 µM], Tau filament bind -0.7%[11.4 µM] and Hsp90 TPR2A CRC -92.7*[alpha-screen platform artifact].
Screening O=c1ccc2ccccc2o1 returned Caspase-1 inhib -3.0%, 15-hLO-2 inh -2.7%, Hsp90 Hop PPI -1.5%, Caspase-7 inhib 0.7%, ALOX15 inhib 3.0% and Tau filament bind 6.0%.
O=C(Oc1cccnc1)c1cc(S(=O)(=O)N2CCCCC2)ccc1Cl was read as 15-hLO-2 inh -12.6%.
For Nc1nc(N)nc(-c2ccccn2)n1 the results were Caspase-1 inhib 2.5%, 15-hLO-2 inh 59.8%, Hsp90 Hop PPI 7.94µM*, Caspase-7 inhib -1.4%, ALOX15 inhib 39.2%, Tau filament bind 6.1% and Hsp90 TPR2A CRC -99.3*[alpha-screen platform artifact].
`CCOc1ccc2ccccc2c1C(=O)N1CCOCC1` gave Caspase-1 inhib 0.0%, 15-hLO-2 inh 10.0%[2.29 µM], Hsp90 Hop PPI -4.2%, Caspase-7 inhib 0.3%, ALOX15 inhib 1.4% and Tau filament bind 3.8%.
For O=C(Nc1ccc(Cl)cc1)N[C@@H]1c2c(ccc3ccccc23)OC[C@@H]1CO the results were 15-hLO-2 inh -2.8%.
Cc1ccc(S(=O)(=O)NC(=O)c2cc(C)n(CCCn3ccnc3)c2C)cc1 was read as Caspase-1 inhib 0.0%, 15-hLO-2 inh 23.3%, Hsp90 Hop PPI 3.98µM*, Caspase-7 inhib 4.5%, ALOX15 inhib 8.7%, Tau filament bind -1.2% and Hsp90 TPR2A CRC -99.9*[alpha-screen platform artifact].
Screening O=C(CN1CC(=O)Oc2ccccc21)OCC(=O)c1ccccc1 returned Caspase-1 inhib 0.9%, 15-hLO-2 inh 24.2%, Hsp90 Hop PPI 3.16µM*, Caspase-7 inhib -2.1%, ALOX15 inhib 84.2%, Tau filament bind -4.5% and Hsp90 TPR2A CRC -99.7*[alpha-screen platform artifact].
For Cc1c(C(=O)O)c2cc(O)ccc2n1-c1ccccc1 the results were Caspase-1 inhib -0.4%, 15-hLO-2 inh -9.5%, Hsp90 Hop PPI -4.1%, Caspase-7 inhib 1.5%, ALOX15 inhib 1.4% and Tau filament bind -13.1%.
Screening Cc1c(Cc2ccccc2)c(=O)oc2cc(OCc3nn[nH]n3)ccc12 returned Caspase-1 inhib -1.8%, 15-hLO-2 inh -23.3%, Hsp90 Hop PPI -4.6%, Caspase-7 inhib -6.1%, ALOX15 inhib 8.3% and Tau filament bind 6.0%.
`CCOC(=O)c1sc2nc(NC(=O)COc3ccccc3)sc2c1C` gave 15-hLO-2 inh -6.4%.
Screening CCN(CC)CCNC(=O)C1c2ccccc2C(=O)N(CCOC)C1c1ccc(F)cc1 (stereo not drawn) returned 15-hLO-2 inh 5.9%.
For CN(C)C(=O)CSc1cccc2cccnc12 the results were Caspase-1 inhib -0.7%, 15-hLO-2 inh 2.4%, Hsp90 Hop PPI inconclusive, Caspase-7 inhib -0.9%, ALOX15 inhib 0.2% and Tau filament bind -12.2%.
Screening O=C(CSc1cccc2cccnc12)N1CCCC1 returned Caspase-1 inhib -2.7%, 15-hLO-2 inh 1.8%, Hsp90 Hop PPI 10µM*, Caspase-7 inhib -0.2%, ALOX15 inhib -1.5%, Tau filament bind -14.8% and Hsp90 TPR2A CRC -98.5*[alpha-screen platform artifact].
`OCc1ccnc2c(O)cccc12` gave Caspase-1 inhib 1.3%, 15-hLO-2 inh 22.9%, Hsp90 Hop PPI 3.16µM*, Caspase-7 inhib 0.1%, ALOX15 inhib 10.1%, Tau filament bind -8.0% and Hsp90 TPR2A CRC -99.6*[alpha-screen platform artifact].
COc1cccc(CN2CCN(Cc3cc(OC)c(OC)cc3[N+](=O)[O-])CC2)c1 was read as 15-hLO-2 inh -3.1%.
O=C(NCCCn1ccnc1)Nc1ccc(Cl)c(Cl)c1 was read as Caspase-1 inhib -0.2%, 15-hLO-2 inh 79.5%, Hsp90 Hop PPI 7.94µM*, Caspase-7 inhib 3.0%, ALOX15 inhib 36.0%, Tau filament bind -2.0% and Hsp90 TPR2A CRC -98.1*[alpha-screen platform artifact].
Screening CCOC(=O)CCCCC(=O)c1[nH]c(=O)[nH]c1CN1CCOCC1 returned Caspase-1 inhib -0.4%, 15-hLO-2 inh -3.4%, Hsp90 Hop PPI 2.51µM*, Caspase-7 inhib -1.9%, ALOX15 inhib 1.5%, Tau filament bind 5.3% and Hsp90 TPR2A CRC -98.6*[alpha-screen platform artifact].
For Cc1ccc(S(=O)(=O)CCc2nnc(NC(=O)c3ccccn3)s2)cc1 the results were Caspase-1 inhib -1.9%, 15-hLO-2 inh 46.4%, Hsp90 Hop PPI 6.31µM*, Caspase-7 inhib 1.5%, ALOX15 inhib 48.1%, Tau filament bind 7.5% and Hsp90 TPR2A CRC -99.6*[alpha-screen platform artifact].
Screening CN1CCN(Cc2cc(COCc3ccccc3)c3cccnc3c2O)CC1 returned Caspase-1 inhib -0.6%, 15-hLO-2 inh 49.4%, Hsp90 Hop PPI 1.58µM*, Caspase-7 inhib -1.0%, ALOX15 inhib 45.0%, Tau filament bind 2.1% and Hsp90 TPR2A CRC -99.6*[alpha-screen platform artifact].
`CC(=O)Nc1ccc2c(c1)C(=O)c1ccccc1C2=O` gave 15-hLO-2 inh -4.4%.
`CCOC(=O)CCCCC(=O)c1[nH]c(=O)[nH]c1CSc1nc2ccccc2[nH]1` gave Caspase-1 inhib -4.7%, Hsp90 Hop PPI 2.51µM*, Caspase-7 inhib -4.6%, ALOX15 inhib -2.1%, Tau filament bind -8.9% and Hsp90 TPR2A CRC -99.6*[alpha-screen platform artifact].

High-throughput results (PubChem BioAssay)
